Screens deposited in PubChem by several laboratories.
GluA2 TARP mod = modulators of GluA2-stargazin AMPA receptor complexes, primary screen, cell-based, membrane potential dye. Voltage-dependent calcium channel gamma-2 subunit (Mus musculus) + Glutamate receptor 2 …. hit rate 3.5% among 40,000. AID 1259245, 2017. HEK293 GluA2+stargazin, membrane potential dye (FDSS), glutamate EC50; hits were called plate by plate, in both directions. calls only at 30 µM;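 active = any of four per-well response measures lying three or more SD from its plate-wide compound average, in either direction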
GIRK2 activator = activators of NPY4-receptor-primed GIRK2 channels, summary, cell-based, HEK293, thallium flux. activation (% efficacy), % for hits at 37.5 µM. HEK293 GIRK2/NPY4 cells, thallium flux fluorescence. 34,000 tested, under 10 active. G protein-activated inward rectifier potassium channel 2 (Homo sapiens), P48051;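 active = primary screen hit, no activity in plain HEK293 cells, and in GIRK2-only cells above 5% efficacy rising with concentration; inactive = the rest, including fluorescent compounds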;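 also: efficacy is normalized control-subtracted fluorescence 15 s after thallium addition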
* = called active by the depositor; i = inactive; nt = no result given; + = active, no number. The sample as a whole holds a higher share of hits than the screen did.

SMILES | GluA2 TARP mod | GIRK2 activator
O=C(Cn1nc2c(c1NC(=O)CC1CCCCC1)CSC2)NCC1CCCO1 (configuration not stated) | i | i
COc1cccc(NC(=O)c2ccc(S(=O)(=O)N(Cc3ccccc3)C(C)C)cc2)c1 | i | nt
CCCNC(=O)Cn1nc2c(c1NC(=O)CC1CCCC1)CSC2 | + | i
CSCCC(C)(O)CNC(=O)C(=O)NCc1ccc(F)cc1 (configuration not stated) | i | i
COc1ccc(N(C)S(=O)(=O)c2ccsc2-c2nc(-c3ccc(SC)cc3)no2)cc1 | + | i
COc1ccc(-c2cc(=O)[nH]c(SCc3nc(-c4cccc(OC)c4OC)no3)n2)cc1 | nt | i
CCOC(=O)C1=C(C)NC(=O)NC1c1ccc(OC)cc1 (configuration not stated) | i | nt
CC(=O)Nc1cccc(NC(=O)CCc2csc(NC(=O)c3ccc(F)cc3)n2)c1 | i | i
CN1CCN(c2nc(N3CCOCC3)c3ccccc3n2)CC1 | + | nt
Cc1ccccc1NC(=O)C1C(=O)CC(C)(O)C(C(=O)Nc2ccccc2C)C1c1cnn(C)c1C (configuration not stated) | i | i
CN(C)C(CNC(=O)NC1CCCCC1)c1cccs1 (configuration not stated) | i | i
O=C(Nc1ccon1)C1CN(c2nc3c(F)cccc3s2)C1 | i | i
O=C(CC(Sc1n[nH]c(-c2ccccc2)n1)c1ccccc1)NCCc1ccccc1 (configuration not stated) | i | nt
O=C(c1ccc(Cl)c(S(=O)(=O)N2CCCC2)c1)N1CCc2ccccc21 | i | nt
COC(=O)NCCc1nc2ccccc2n1Cc1c(F)cccc1Cl | + | nt
O=C(CSc1ccc([N+](=O)[O-])cc1[N+](=O)[O-])Nc1cccc(C(F)(F)F)c1 | + | nt
O=S(=O)(NCCOc1ccc(-c2ccccc2)nn1)c1ccc(I)cc1 | i | nt
COc1c(C)cc(S(=O)(=O)NCC(c2ccsc2)N2CCc3ccccc3C2)cc1C (configuration not stated) | i | i
O=C(CSc1nc(=O)n(CC2CCCO2)c2c1CCCC2)NCc1ccc(F)cc1 (configuration not stated) | i | i
COc1cccc2sc(N(Cc3cccnc3)C(=O)c3cc(C)nn3C)nc12 | i | i
COc1ccc([N+](=O)[O-])cc1NC(=O)c1ccccc1NS(=O)(=O)c1ccccc1 | i | i
COc1cccc(NC(=O)c2sccc2S(=O)(=O)N2CCN(c3ccc(Cl)cc3)CC2)c1 | nt | i
CCOc1ccc(S(=O)(=O)NCC(O)c2ccc(C(F)(F)F)cc2)cc1C (configuration not stated) | i | i
c1ccc2c(N3CCOCC3)nnc(N3CCOCC3)c2c1 | i | i
CN(C)CCNc1cc(C(C)(C)C)nc2c(-c3ccccc3)cnn12 | + | i
SMILES | GluA2 TARP mod | GIRK2 activator
O=C(Nc1ccc2c(c1)CN(C(=O)c1ccccc1)CC2)C1CC(=O)N(c2ccc(F)cc2)C1 (configuration not stated) | i | i
O=C(CN1CCN(c2nccn2-c2ccccc2F)CC1)N1CCc2ccccc21 | i | i
COc1ccc(C(=O)NCC2CCN(S(C)(=O)=O)CC2)c(OC)c1 | i | i
C/C(Cl)=C\Cn1c(NCc2ccco2)nc2c1c(=O)n(C)c(=O)n2C | i | nt
CCC/C(O)=C(\C#N)c1nc2ccccc2[nH]1 | + | i
CCCCCCCCCn1c(N2CCNCC2)nc2c1c(=O)[nH]c(=O)n2C | + | 9.0%*
COc1ccc(Cl)cc1NC(=O)Cn1ncn2nc3c(c2c1=O)CCCC3 | + | i
CC(C)Oc1ccc(C(=O)NNC(=O)c2ccc(=O)n(Cc3ccccc3)c2)cc1 | i | i
CC(=O)c1ccc(NC(=O)CSc2ncc(S(=O)(=O)c3ccc(Cl)s3)c(N)n2)cc1 | i | i
COc1ccc(-c2c(NC(=O)c3ccco3)sc3ccccc3c2=O)cc1OC | + | i
COc1ccc(F)cc1S(=O)(=O)Nc1ccc(-n2nnn(CC(N)=O)c2=O)cc1 | i | i
CCCn1c(=O)c2c(nc3n2CC(C)CN3c2ccccc2OC)n(C)c1=O (configuration not stated) | + | nt
Cc1ccccc1C(=O)Nc1nn(C)c2c1C(C)CC(=O)N2 (configuration not stated) | i | i
O=C(c1ccc(Br)o1)N(C(=O)N1CCCCC1)c1cccc(Cl)c1 | i | i
COc1ccc(S(=O)(=O)CCC(=O)Nc2cc(C)cc(C)c2)cc1 | i | i
O=C(CC(c1ccccc1)c1ccccc1)N1CCN(c2ncnc3c2nnn3-c2ccccc2)CC1 | + | nt
COc1ccc2cc(S(=O)(=O)N3CCCCC3)ccc2c1 | i | nt
